Assay results from PubChem BioAssay AID1159580 (chemical genetic matrix, 2015).
In all, about 5,500 compounds went through this assay and about 2,000 (36%) were called active. Inconclusive results (about 18%) are left out. No stated cut-off is given here; in the data, active means normalized growth mostly below about 0.91 (no sharp cut-off); inconclusive means no clear call, values can overlap the other calls; inactive means mostly above about 0.92. This is one part of the list.

Experiment: chemical genetic growth profiling, strain panel (AID 1159580);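 further: tested at 20 µM; growth read once vehicle control cultures reached saturation at 30 °C; 1 = growth at the plate median or of vehicle wells; lower values mean less growth of the strain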
Details: growth OD

Measured: normalized growth

CCCCC(CC)CN1CN(CC(CC)CCCC)CC(C)(N)C1 (centres undefined)
active: S. cerevisiae deletion strains, locus YJR043C, strain POL32, active compounds read low 0.37 | S. cerevisiae deletion strains, locus YJR075W, strain HOC1, active compounds read low 0.372 | S. cerevisiae deletion strains, locus YKL160W, strain elf1, active compounds read low 0.373 | S. cerevisiae deletion strains, locus YKL190W, strain CNB1, active compounds read low 0.445 | S. cerevisiae deletion strains, locus YKR001C, strain vps1, active compounds read low 0.0669 | S. cerevisiae deletion strains, locus YKR026C, strain gcn3, active compounds read low 0.059 | S. cerevisiae deletion strains, locus YKR091W, strain srl3, active compounds read low 0.0561 | S. cerevisiae deletion strains, locus YLL001W, strain dnm1, active compounds read low 0.0613 | S. cerevisiae deletion strains, locus YLL026W, active compounds read low 0.0554 | S. cerevisiae deletion strains, locus YLL041C, strain sdh2, active compounds read low 0.0528 | S. cerevisiae deletion strains, locus YLR027C, strain aat2, active compounds read low 0.0535 | S. cerevisiae deletion strains, locus YLR039C, strain RIC1, active compounds read low 0.352 | S. cerevisiae deletion strains, locus YLR058C, strain SHM2, active compounds read low 0.525 | S. cerevisiae deletion strains, locus YLR102C, strain apc9, active compounds read low 0.832 | S. cerevisiae deletion strains, locus YLR221C, strain rsa3, active compounds read low 0.0576 | S. cerevisiae deletion strains, locus YLR258W, strain gsy2, active compounds read low 0.0568 | S. cerevisiae deletion strains, locus YLR262C, strain YPT6 (second series), active compounds read low 0.0741 | S. cerevisiae deletion strains, locus YLR262C, strain YPT6, active compounds read low 0.269 | S. cerevisiae deletion strains, locus YLR268W, strain sec22, active compounds read low 0.484 | S. cerevisiae deletion strains, locus YLR320W, strain mms22, active compounds read low 0.0732 | S. cerevisiae deletion strains, locus YLR330W, strain CHS5, active compounds read low 0.437 | S. cerevisiae deletion strains, locus YLR342W, strain FKS1 (second series), active compounds read low 0.254 | S. cerevisiae deletion strains, locus YLR342W, strain FKS1, active compounds read low 0.0622 | S. cerevisiae deletion strains, locus YLR357W, strain rsc2, active compounds read low 0.114 | S. cerevisiae deletion strains, locus YLR370C, strain arc18, active compounds read low 0.0656 | S. cerevisiae deletion strains, locus YLR371W, strain rom2, active compounds read low 0.23 | S. cerevisiae deletion strains, locus YLR384C, strain iki3, active compounds read low 0.0552 | S. cerevisiae deletion strains, locus YLR418C, strain cdc73, active compounds read low 0.153 | S. cerevisiae deletion strains, locus YML016C, strain PPZ1, active compounds read low 0.743 | S. cerevisiae deletion strains, locus YML032C, strain rad52, active compounds read low 0.407 | S. cerevisiae deletion strains, locus YML120C, strain ndi1, active compounds read low 0.0565 | S. cerevisiae deletion strains, locus YML124C, strain tub3, active compounds read low 0.692 | S. cerevisiae deletion strains, locus YMR058W, strain fet3, active compounds read low 0.0601 | S. cerevisiae deletion strains, locus YMR078C, strain ctf18, active compounds read low 0.802 | S. cerevisiae deletion strains, locus YMR125W, strain sto1, active compounds read low 0.0743 | S. cerevisiae deletion strains, locus YMR129W, active compounds read low 0.0564 | S. cerevisiae deletion strains, locus YMR205C, strain PFK2, active compounds read low 0.0816 | S. cerevisiae deletion strains, locus YMR223W, strain ubp8, active compounds read low 0.316 | S. cerevisiae deletion strains, locus YMR231W, strain pep5, active compounds read low 0.0615 | S. cerevisiae deletion strains, locus YMR263W, strain SAP30, active compounds read low 0.489 | S. cerevisiae deletion strains, locus YMR307W, strain GAS1, active compounds read low 0.162 | S. cerevisiae deletion strains, locus YNL067W, strain RPL9B, active compounds read low 0.605 | S. cerevisiae deletion strains, locus YNL071W, strain lat1, active compounds read low 0.058 | S. cerevisiae deletion strains, locus YNL128W, strain TEP1, active compounds read low 0.288 | S. cerevisiae deletion strains, locus YNL153C, strain GIM3, active compounds read low 0.356 | S. cerevisiae deletion strains, locus YNL209W, strain ssb2, active compounds read low 0.0575 | S. cerevisiae deletion strains, locus YNL233W, strain BNI4, active compounds read low 0.26 | S. cerevisiae deletion strains, locus YNL248C, strain rpa49, active compounds read low 0.0852 | S. cerevisiae deletion strains, locus YNL307C, strain MCK1, active compounds read low 0.262 | S. cerevisiae deletion strains, locus YNL322C, strain KRE1 (second series), active compounds read low 0.0601 | S. cerevisiae deletion strains, locus YNL322C, strain KRE1, active compounds read low 0.336 | S. cerevisiae deletion strains, locus YNR049C, strain mso1, active compounds read low 0.0593 | S. cerevisiae deletion strains, locus YNR052C, strain pop2, active compounds read low 0.0951 | S. cerevisiae deletion strains, locus YOL006C, strain TOP1, active compounds read low 0.196 | S. cerevisiae deletion strains, locus YOL147C, strain pex11, active compounds read low 0.497 | S. cerevisiae deletion strains, locus YOR001W, strain rrp6, active compounds read low 0.0714 | S. cerevisiae deletion strains, locus YOR061W, strain CKA2, active compounds read low 0.583 | S. cerevisiae deletion strains, locus YOR069W, strain VPS5, active compounds read low 0.736 | S. cerevisiae deletion strains, locus YOR070C, strain gyp1, active compounds read low 0.0567 | S. cerevisiae deletion strains, locus YOR080W, strain dia2, active compounds read low 0.0601 | S. cerevisiae deletion strains, locus YOR083W, strain WHI5, active compounds read low 0.0602 | S. cerevisiae deletion strains, locus YOR106W, strain vam3, active compounds read low 0.0665 | S. cerevisiae deletion strains, locus YOR136W, strain idh2, active compounds read low 0.607 | S. cerevisiae deletion strains, locus YOR144C, strain elg1, active compounds read low 0.662 | S. cerevisiae deletion strains, locus YOR184W, strain ser1, active compounds read low 0.325 | S. cerevisiae deletion strains, locus YOR265W, strain rbl2, active compounds read low 0.0536 | S. cerevisiae deletion strains, locus YOR270C, strain vph1, active compounds read low 0.0981 | S. cerevisiae deletion strains, locus YOR290C, strain snf2, active compounds read low 0.0607 | S. cerevisiae deletion strains, locus YOR316C, strain cot1, active compounds read low 0.863 | S. cerevisiae deletion strains, locus YPL051W, strain arl3, active compounds read low 0.0603 | S. cerevisiae deletion strains, locus YPL055C, strain LGE1, active compounds read low 0.189 | S. cerevisiae deletion strains, locus YPL078C, strain atp4, active compounds read low 0.0642 | S. cerevisiae deletion strains, locus YPL106C, strain sse1, active compounds read low 0.0997 | S. cerevisiae deletion strains, locus YPL240C, strain hsp82, active compounds read low 0.0539 | S. cerevisiae deletion strains, locus YPL241C, strain CIN2, active compounds read low 0.733 | S. cerevisiae deletion strains, locus YPR119W, strain clb2, active compounds read low 0.627 | S. cerevisiae deletion strains, locus YPR163C, strain tif3, active compounds read low 0.178 | S. cerevisiae deletion strains, locus YPR167C, strain met16, active compounds read low 0.533 | S. cerevisiae deletion strains, strain wtn01, active compounds read low 0.425 | S. cerevisiae strains, strain wild type, active compounds read low 0.21
inactive: S. cerevisiae deletion strains, locus YKL009W, strain mrt4, active compounds read low 0.939 | S. cerevisiae deletion strains, locus YKL068W, active compounds read low 1.01 | S. cerevisiae deletion strains, locus YKL085W, strain MDH1 (second series), active compounds read low 0.994 | S. cerevisiae deletion strains, locus YKL085W, strain MDH1, active compounds read low 0.994 | S. cerevisiae deletion strains, locus YNL250W, strain rad50, active compounds read low 1.01 | S. cerevisiae deletion strains, locus YNL271C, strain bni1, active compounds read low 0.997 | S. cerevisiae deletion strains, locus YNL298W, strain CLA4, active compounds read low 1.01 | S. cerevisiae deletion strains, locus YOL012C, strain htz1 0.192 | S. cerevisiae deletion strains, locus YPR141C, strain kar3, active compounds read low 1.01
